The results in this text go back to PubChem BioAssay.

Where “and” joins values, the source holds several entries; their conditions need not be identical. Equal values may be shown once. Calls of active or inactive are those of the source.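 How the source made its calls, unless noted: active means normalized viability below 100% at a tested concentration; inactive means the rest.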

A short description of assay [1]: drug combination growth inhibition, ovarian cancer – cell-based, oncology-focused library, rucaparib conditional, profiling panel (AID 1508598). Conditions: patient-derived ovarian cancer cells, CellTiter-Glo viability, 144 h, stronger effect = lower value. On the technique in general: Cellular ATP, detected with luciferase, serves as a proxy for viable cell number.
For assay [2], the target named is Mitogen-activated protein kinase 7 (Homo sapiens) (UniProt Q13164). The assay can be described thus: Gal4-ERK5 driven luciferase induction – cell-based, HTS, primary screen (AID 1508626;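 active means luciferase signal above three times the same-plate solvent-only control wells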;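 further: luciferase driven by Gal4-ERK5 fusion binding five Gal4 sites before minimal TATA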). Conditions: HeLa Gal4-ERK5 transactivation, 18 h, at 5 µM, stronger effect = higher value.
Assay [3] deals with 6-phosphogluconate dehydrogenase, decarboxylating (Homo sapiens) (UniProt P52209). In words: inhibition of human phosphogluconate dehydrogenase – biochemical, recombinant enzyme, NADPH absorbance, primary screen (AID 1159550;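 active means at least 20% inhibition of 6-phosphogluconate dehydrogenase activity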). Conditions: recombinant 6PGD, NADPH absorbance 341 nm; at 10 µM; stronger effect = higher value.
The nature of assay [4]: modulation of C. elegans fzo-1 (AID 1259413; call rule not given here;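 further: fzo-1 mutant C. elegans worms in liquid wells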). The note with it: C. elegans fzo-1 modulator screen, mean read-out; stronger effect = higher value.
For assay [5], the target named is NAD(+) hydrolase SARM1 (Homo sapiens) (UniProt Q6SZW1). In words: blocking NAD cleavage by SARM1 SAM-TIR – cell lysate, NAD-Glo luminescence (AID 1508614;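 active means compound whose remaining NAD level is above about 45 nM, limit read from the data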). Conditions: SAM-TIR HEK293T lysate NADase, at 1 µM, stronger effect = higher value.
Assay [6] is described as follows: signal quenchers or enhancers, Cy5 substrate/SSB – biochemical, NIH Clinical Collection, E. coli SSB, artefact control for HCV NS3 helicase inhibitor project (AID 743268; call rule not given here). Conditions: Cy5-oligo bound E. coli SSB, fluorescence interference.
In assay [7] the test system is Hepatitis C virus NS3 helicase. In words: blockers of NS3h binding to DNA – biochemical, fluorescence polarization, NIH Clinical Collection, primary screen (AID 743270; call rule not given here). Conditions: NS3 helicase binding to Cy5-dT15 DNA, stronger effect = higher value, concentration not given here.
In assay [8] the target is Single-stranded DNA-binding protein (Escherichia coli (strain K12)) (UniProt P0AGE0). In words: SSB-ssDNA binding inhibitors – biochemical, fluorescence polarization, NIH Clinical Collection, counter-screen for HCV NS3 helicase inhibitor project (AID 743271; in the data active means inhibition above about 28%). The note with it: E. coli SSB-DNA binding, stronger effect = higher value, concentration not given here. On the technique in general: Fluorescence polarisation rises when a labelled molecule tumbles more slowly, as on binding a larger partner.

Assay [9] can be described thus: compounds distorting NS3 helicase fluorescence signal – biochemical, NIH Clinical Collection, artefact control for HCV NS3 helicase inhibitor project (AID 743272; call rule not given here;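 further: HCV NS3 helicase with a Cy5 labelled single stranded DNA probe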). The note with it: fluorescence interference counterscreen, HCV NS3 helicase assay; stronger effect = lower value. A general note: A counterscreen serves to expose hits that act by an unwanted route or on another target.

Assay [10] can be described thus: EMT-state selective cytotoxicity in co-culture – imaging, PC-3E GFP, TEM4-18 mCherry, primary screen (AID 1345086;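 active means compounds killing one labelled cell type while sparing the other, by normalised counts and ratio limits, not self-fluorescent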;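 further: cells exposed to compound for 72 h before imaging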;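 on red/green cell ratio (normalised): normalised mesenchymal count divided by normalised epithelial count so high means epithelial killing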). Conditions: PC-3E GFP / TEM4-18 mCherry co-culture, imaging cell counts, at 1 µM.
A short description of assay [11]: MELAS cybrid and Rieske KO viability enhancers – cell-based, MELAS cybrids, Rieske KO mouse fibroblasts, CellTiter-Glo, primary screen (AID 1508586;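 active means mean z-score across replicates of 1.96 or higher in either the MELAS or the Rieske mutant cell line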;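 further: z relative to plate mean and SD of compound and empty wells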). Conditions: low glucose.
Assay [12] in a line: galactose survival enhancers in mitochondrial complex I cybrids – cell-based, galactose medium, ATP luminescence, primary screen (AID 1645843;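 active means z-score of at least 1.8 in each of two replicates, scored against plate mean and spread of sample wells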;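 further: positive z means more ATP and so rescue of galactose-driven cybrid death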). The note with it: complex I mutant cybrid cells, 72 h, stronger effect = higher value.
For a further assay, the system named is F380Y. The assay can be described thus: BK channel mutant inhibitors and activators – cell-based, U2OS BacMam, thallium flux, beta subunits, selectivity assay, profiling panel (AID 1259406;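 active means thallium flux through the channel raised or lowered by more than 3 SD from vehicle-only wells, actives on both sides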;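 further: initial slope of Thallos dye fluorescence rise after thallium is added; log ratio against the mean of 0.3% DMSO vehicle wells on the same plate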). Conditions: U2OS BacMam BK variants, at 30 µM.
In the next assay the test system is F380Y/beta2Delta. The assay is described as above. The note with it: U2OS BacMam BK variants, at 30 µM.
For assay [13], the target named is Calcium-activated potassium channel subunit alpha-1 (Homo sapiens) + Leucine-rich repeat-containing protein 26 (Homo sapiens) (UniProt Q12791+Q2I0M4). The description is as above. Conditions: U2OS BacMam BK variants, F380Y/Slo1WT/gamma1, at 30 µM.
The next assay deals with R275C. Described as above. Conditions: U2OS BacMam BK variants, at 30 µM.
Another assay concerns R275C/beta1. The assay is described as above. The note with it: U2OS BacMam BK variants, at 30 µM.
The subject of the next assay is R275C/beta2Delta. The assay is described as above. Conditions: U2OS BacMam BK variants, at 30 µM.
Assay [14] is described as follows: P. berghei load reduction in hepatocytes – cell-based, HepG2, luciferase luminescence, HepG2 viability, primary screen (AID 624349; in the data active means parasite load remaining mostly below about 12%, no sharp cut-off; inactive means mostly above about 10%;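 further: 100% = mean of DMSO negative control wells on the same plate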). The note with it: P. berghei liver stage in HepG2, luciferase luminescence, concentration not given here; parasite load remaining: stronger effect = lower value; viability: measured here: HepG2 viability without parasites.
A short description of assay [15]: viability loss with induced miR-34 in A549 – imaging, A549 dox-inducible miR-34, nuclei and caspase counts, primary screen (AID 1347080;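 active means compounds whose cell count with miR-34 switched on is under 0.7 times the count with it off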). Conditions: A549 miR-34 inducible, Hoechst nuclei count, 48 h.
Setting [16] is: MELAS cybrid survival, CellTiter-Glo 48 h, stronger effect = higher value.
The mark [17] stands for this setting: Rieske KO mouse fibroblast survival, CellTiter-Glo 72 h.

NAD(+) hydrolase SARM1 (Homo sapiens), sequence (Q6SZW1 whole entry, looked up): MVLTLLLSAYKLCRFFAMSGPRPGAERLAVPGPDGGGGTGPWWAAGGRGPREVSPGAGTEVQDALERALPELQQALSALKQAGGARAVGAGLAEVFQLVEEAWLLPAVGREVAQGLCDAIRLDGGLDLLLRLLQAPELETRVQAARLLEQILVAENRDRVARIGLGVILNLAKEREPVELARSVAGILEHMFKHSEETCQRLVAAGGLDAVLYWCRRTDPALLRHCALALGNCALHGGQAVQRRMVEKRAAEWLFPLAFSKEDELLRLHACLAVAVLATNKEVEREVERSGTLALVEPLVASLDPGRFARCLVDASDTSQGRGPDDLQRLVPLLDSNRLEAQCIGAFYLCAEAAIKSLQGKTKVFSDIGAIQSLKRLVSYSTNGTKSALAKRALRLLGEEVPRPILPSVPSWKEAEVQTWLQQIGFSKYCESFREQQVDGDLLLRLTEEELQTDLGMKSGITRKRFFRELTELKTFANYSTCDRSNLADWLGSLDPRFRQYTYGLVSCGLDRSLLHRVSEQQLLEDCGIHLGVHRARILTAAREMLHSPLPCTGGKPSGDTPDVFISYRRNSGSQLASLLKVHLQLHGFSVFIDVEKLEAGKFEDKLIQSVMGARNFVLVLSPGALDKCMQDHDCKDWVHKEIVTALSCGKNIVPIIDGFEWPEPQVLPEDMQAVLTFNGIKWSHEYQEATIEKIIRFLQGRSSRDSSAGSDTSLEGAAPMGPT
6-phosphogluconate dehydrogenase, decarboxylating (Homo sapiens), sequence (P52209 whole entry, looked up): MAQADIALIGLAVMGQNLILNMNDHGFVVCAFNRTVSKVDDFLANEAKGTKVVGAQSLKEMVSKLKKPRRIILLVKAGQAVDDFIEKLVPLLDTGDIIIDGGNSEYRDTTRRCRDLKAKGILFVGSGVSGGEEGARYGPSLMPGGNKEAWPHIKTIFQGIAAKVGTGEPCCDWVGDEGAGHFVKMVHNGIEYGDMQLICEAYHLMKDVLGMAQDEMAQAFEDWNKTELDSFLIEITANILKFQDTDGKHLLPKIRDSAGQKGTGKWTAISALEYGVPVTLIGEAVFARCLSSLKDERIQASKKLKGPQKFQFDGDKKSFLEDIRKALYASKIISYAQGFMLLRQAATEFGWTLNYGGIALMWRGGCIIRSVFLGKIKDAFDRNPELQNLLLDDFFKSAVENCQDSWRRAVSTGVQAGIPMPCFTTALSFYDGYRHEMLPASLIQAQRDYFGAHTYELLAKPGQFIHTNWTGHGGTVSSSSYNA
Mitogen-activated protein kinase 7 (Homo sapiens), sequence (Q13164 whole entry, looked up, the tested form may be a part): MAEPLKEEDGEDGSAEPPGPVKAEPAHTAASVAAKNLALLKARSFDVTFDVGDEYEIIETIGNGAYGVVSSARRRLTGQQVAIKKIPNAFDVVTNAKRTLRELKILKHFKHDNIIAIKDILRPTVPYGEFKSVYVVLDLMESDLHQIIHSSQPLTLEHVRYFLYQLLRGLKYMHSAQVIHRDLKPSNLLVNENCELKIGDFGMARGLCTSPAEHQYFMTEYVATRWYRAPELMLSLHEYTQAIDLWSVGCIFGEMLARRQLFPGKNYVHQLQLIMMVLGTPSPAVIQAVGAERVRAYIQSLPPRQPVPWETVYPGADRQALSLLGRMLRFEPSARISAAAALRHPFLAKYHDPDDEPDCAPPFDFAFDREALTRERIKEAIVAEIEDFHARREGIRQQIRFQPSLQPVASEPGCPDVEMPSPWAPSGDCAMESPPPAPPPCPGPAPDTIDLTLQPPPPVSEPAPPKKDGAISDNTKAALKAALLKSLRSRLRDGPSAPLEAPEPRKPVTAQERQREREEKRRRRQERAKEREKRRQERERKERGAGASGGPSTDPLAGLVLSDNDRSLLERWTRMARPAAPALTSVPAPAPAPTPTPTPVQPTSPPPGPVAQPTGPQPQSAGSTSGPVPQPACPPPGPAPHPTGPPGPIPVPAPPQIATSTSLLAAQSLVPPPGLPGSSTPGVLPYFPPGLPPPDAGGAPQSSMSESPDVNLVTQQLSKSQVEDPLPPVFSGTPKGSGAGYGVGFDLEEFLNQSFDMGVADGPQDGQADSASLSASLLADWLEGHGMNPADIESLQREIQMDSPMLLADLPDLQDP
Calcium-activated potassium channel subunit alpha-1 (Homo sapiens) + Leucine-rich repeat-containing protein 26 (Homo sapiens), sequence (Q2I0M4 whole entry, looked up, one chain of several): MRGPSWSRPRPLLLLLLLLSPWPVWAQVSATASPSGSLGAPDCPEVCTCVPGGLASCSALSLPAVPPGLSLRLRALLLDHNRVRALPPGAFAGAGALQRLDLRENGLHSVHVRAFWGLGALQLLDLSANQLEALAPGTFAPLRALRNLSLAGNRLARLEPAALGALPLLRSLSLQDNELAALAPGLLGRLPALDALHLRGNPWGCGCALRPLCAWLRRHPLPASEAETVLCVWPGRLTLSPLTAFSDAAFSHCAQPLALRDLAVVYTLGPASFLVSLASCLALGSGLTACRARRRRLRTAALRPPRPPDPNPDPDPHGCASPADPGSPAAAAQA

`O=C(O[C@@H]1Cc2c(O)cc(O)cc2O[C@@H]1c1cc(O)c(O)c(O)c1)c1cc(O)c(O)c(O)c1`: the viability was 100% (inactive) in assay [1] (at 0.0195 µM, OCI-P5x cells, without rucaparib); 118% (inactive) in assay [1] (at 0.0781 µM, OCI-C5x cells, with rucaparib 10 µM, 100% = cells with rucaparib alone); 119% (inactive) in assay [1] (at 0.0781 µM, OCI-C5x cells, without rucaparib); 96.1% (active) in [1] (at 0.0781 µM, OCI-P5x cells, with rucaparib 20 µM, 100% = cells with rucaparib alone); 106% (inactive) in assay [1] (at 0.0781 µM, OCI-P5x cells, without rucaparib); 109% (inactive) in [1] (at 0.313 µM, OCI-C5x cells, with rucaparib 10 µM, 100% = cells with rucaparib alone). Besides, the viability in assay [1] (at 0.313 µM, OCI-C5x cells, without rucaparib) was 120% (inactive); in assay [1] (at 0.313 µM, OCI-P5x cells, with rucaparib 20 µM, 100% = cells with rucaparib alone), 94.4% (active); in assay [1] (at 0.313 µM, OCI-P5x cells, without rucaparib), 110% (inactive); in [1] (at 1.25 µM, OCI-C5x cells, with rucaparib 10 µM, 100% = cells with rucaparib alone) it was 111% (inactive); in [1] (at 1.25 µM, OCI-C5x cells, without rucaparib), 108% (inactive); in [1] (at 1.25 µM, OCI-P5x cells, with rucaparib 20 µM, 100% = cells with rucaparib alone), 97.8% (active). Moreover, the viability in [1] (at 1.25 µM, OCI-P5x cells, without rucaparib) was 104% (inactive); in [1] (at 5 µM, OCI-C5x cells, with rucaparib 10 µM, 100% = cells with rucaparib alone), 117% (inactive); in [1] (at 5 µM, OCI-C5x cells, without rucaparib), 114% (inactive); in assay [1] (at 5 µM, OCI-P5x cells, with rucaparib 20 µM, 100% = cells with rucaparib alone) it was 89.7% (active); in [1] (at 5 µM, OCI-P5x cells, without rucaparib), 92.1% (active). For the same molecule, the luciferase signal in assay [2] is 48 AU (inactive).

With `CN1CCN(CC/C=C2/c3ccccc3Sc3ccc(S(=O)(=O)N(C)C)cc32)CC1`, in assay [3], the inhibition was 2.11% (inactive). In addition, the mean signal in assay [4] was 215 (inactive). In assay [5], the remaining NAD is 10 nM (inactive). Further, the luciferase signal in [2] is 108 AU (inactive).

Regarding `COc1ccc2c3c1O[C@H]1C[C@@H](O)C=C[C@@]31CCN(C)C2`, the fluorescence ratio in assay [6] was 1.03 (inactive); in assay [9] it was 1 (inactive). Besides, the inhibition in assay [7] was -2.77% (inactive); in assay [8], -3.95% (inactive); in [3] it was 6.78% (inactive). Moreover, the mean signal in assay [4] is 226 (inactive). The red/green cell ratio (normalised) in assay [10] (actives lie on both sides, counts scaled to control wells, 1 = unselective) is 1.15 (inactive). The normalised cell number in [10] (measured here: epithelial PC-3E GFP cell survival) turned out to be 1; in assay [10] (measured here: mesenchymal TEM4-18 mCherry cell survival), 1.15. Moreover, the z-score in assay [11] (setting [16]) was 0.162 (inactive) and -0.253 (inactive); in assay [11] (setting [17]), 0.459 and -0.846; in assay [12], 0.28 (inactive) and 0.575 (inactive). Moreover, the remaining NAD in [5] is 10 nM (inactive). For the same molecule, the luciferase signal in assay [2] is 64 AU (inactive). For the same molecule, the log fold change Tl+ flux in the assay with F380Y is 0.0204 (inactive); in the assay with F380Y/beta2Delta, 0.0272 (inactive); in [13], -0.0208 (inactive); in the assay with R275C, 0.0192 (inactive); in the assay with R275C/beta1, -0.00593 (inactive); with R275C/beta2Delta, 0.0478 (inactive).

Consider `CC1(C)S[C@@H]2[C@H](NC(=O)[C@H](N)c3ccc(O)cc3)C(=O)N2[C@H]1C(=O)O`, for which the parasite load remaining in assay [14] was 78% (inactive) and 120% (inactive) and 88.8% (inactive). Also, in assay [14], the viability is 117% and 121% and 76%. In addition, the fluorescence ratio was 1.01 (inactive) in assay [6] and 1 (inactive) in assay [9]. For the same molecule, the results for the inhibition in [7], in assay [8] and in assay [3] were -4.09% (inactive), 7.91% (inactive) and 8.62% (inactive), respectively. For the same molecule, the mean signal in assay [4] is 239 (inactive). The fold change in assay [15] (stronger effect = lower value, cell number ratio, induced over uninduced) is 0.943 (inactive) and 0.821 (inactive); in assay [15] (measured here: relative caspase fold change +Dox/-Dox) it was 1.29 and 1.62. For the same molecule, the cell count was 10300 and 8970 in [15] (measured here: total cells with miR-34 induction, stronger effect = lower value); 10900 in assay [15] (measured here: total cells without miR-34 induction). In addition, the z-score in assay [11] (setting [16]) was 0.664 (inactive); in assay [11] (setting [17]), 0.115; in [12], 0.84 (inactive). In addition, in assay [5], the remaining NAD is 10 nM (inactive). Moreover, in assay [2], the luciferase signal is 56 AU (inactive). The log fold change Tl+ flux with F380Y was -0.0516 (inactive); in the assay on F380Y/beta2Delta it was -0.0816 (active); in [13], 0.0259 (inactive); in the assay on R275C, 0.00882 (inactive); in the assay with R275C/beta1, 0.0045 (inactive); with R275C/beta2Delta it was -0.0233 (inactive).

As a reminder, the viability is a read-out of living cells in per cent, often relative to untreated cells. A word on the inhibition: it is the relative decrease from the control value, in per cent.
